# Assay results reported in PubChem BioAssay AID2057 (The Scripps Research Institute Molecular Screening Center, 2009).
# Several values for one entry are separate records, joined by “and”; a condition that tells them apart may be missing. Equal entries are not always repeated. Among all 320,000 compounds or so, about 2,100 (0.66%) were called active.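 How the source made its calls: active means inhibition above the mean inhibition of all tested compounds plus 3 SD, set per campaign (cut at about 40% in these data); inactive means the rest.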 This excerpt belongs to a sample that is enriched for actives. A structure can be active in one record and inactive in another.
# Biological target: Induced myeloid leukemia cell differentiation protein Mcl-1 (Homo sapiens) (UniProt Q07820)
# Sequence (Q07820 whole entry, looked up): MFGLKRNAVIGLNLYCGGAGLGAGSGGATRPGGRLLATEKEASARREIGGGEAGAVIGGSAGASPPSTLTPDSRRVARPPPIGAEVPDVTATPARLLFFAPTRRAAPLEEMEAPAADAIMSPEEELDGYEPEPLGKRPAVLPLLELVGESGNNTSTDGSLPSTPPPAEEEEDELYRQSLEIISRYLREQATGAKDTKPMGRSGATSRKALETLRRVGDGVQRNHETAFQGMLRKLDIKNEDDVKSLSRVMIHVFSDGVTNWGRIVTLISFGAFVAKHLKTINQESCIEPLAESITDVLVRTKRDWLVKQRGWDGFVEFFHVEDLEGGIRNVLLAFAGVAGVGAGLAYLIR
# Assay: MCL1-BIM peptide interaction disruptors – biochemical, fluorescence polarization, primary screen (AID 2057);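 further: 0% = DMSO wells and 100% = unlabeled Bim-BH3 peptide control; higher means more loss of mP so more displacement of Bim peptide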
# Conditions: GST-MCL1 / FITC-Bim-BH3 fluorescence polarization; at 10.9 µM; stronger effect = higher value
row,SMILES,inhibition
1,O=C(CNC(=O)C1COc2ccccc2O1)N/N=C/c1cc(Br)c(O)c(Br)c1 (stereo not drawn),10.8% (inactive)
2,OCC1(Cc2ccccc2C(F)(F)F)CCN(Cc2ccncc2)CC1,4.27% (inactive)
3,CCOC(=O)C(Cc1ccccc1)NC(=O)CCC(=O)c1ccc(OC)cc1 (stereo not drawn),4.46% (inactive)
4,O=C(Nn1c(-c2ccc(Cl)cc2)nc2ccccc2c1=O)c1cccnc1Cl,5.2% (inactive)
5,CCN1CC=C2C(C#N)=C(N)C(C#N)(C#N)[C@H](c3ccoc3)[C@H]2C1,171% (active)
6,COc1ccccc1N1CCN(C(=O)c2cc(=O)c3cc(C)cc(C)c3o2)CC1,0.82% (inactive)
7,Cc1cc(-c2nnc(SCC(=O)Nc3ccc(S(N)(=O)=O)cc3)n2N)n[nH]1,-7.81% (inactive)
8,CCOC(=O)c1c(N)sc(C(C)=O)c1C,12.2% (inactive)
9,CCOc1cc(NC(=S)NCCCOC)c(OCC)cc1NC(=O)c1ccco1,9.31% (inactive)
10,O=c1ccc2c(-c3ccccc3S(=O)(=O)O)c3ccc(O)c(O)c3oc-2c1O,88.1% (active)
11,CC(C)CCN1CCN(Cc2cn[nH]c2C2CCCCC2)CC1CCO (stereo not drawn),-6.25% (inactive)
12,CC(C)(C)c1ccc(/C=C2\Oc3c(ccc(O)c3CN3CCN(CCO)CC3)C2=O)cc1,49.7% (active)
13,CCOc1ccc(C2=CC(c3ccccc3)n3ncnc3N2)cc1 (stereo not drawn),6.81% (inactive)
14,CN1C(=O)/C(=C/c2ccco2)SC1=Nc1cccc(C(=O)O)c1,44.5% (active)
15,COC(=O)CCCCCN1C(=O)NC(c2ccc(-c3ccccc3)cc2)C(C(=O)OCc2ccccc2)=C1C (stereo not drawn),6.48% (inactive)
16,Cc1cc(C)n(-c2nnc(C)n2NC(=O)c2cccc(Cl)c2)n1,-1.3% (inactive)
17,O=C(C1=C(O)C(=O)N(Cc2ccccc2)C1c1cccnc1)c1ccco1 (stereo not drawn),2.72% (inactive)
18,Cc1[nH]c2ccccc2c1C(=O)CN1CCCC(C)C1 (stereo not drawn),-7.18% (inactive)
19,CCN(CC)S(=O)(=O)c1ccc2[nH]c(=O)cc(C(=O)N(C)C3CCS(=O)(=O)C3)c2c1 (stereo not drawn),7.4% (inactive)
20,COC(=O)c1sccc1NC(=S)Nc1ccc(C)cc1,13.5% (inactive)
21,Cc1ccc(C(=O)NC2CCCC(C)C2C)cc1S(=O)(=O)N1CCCCC1 (stereo not drawn),-1.76% (inactive)
22,O=C(NCCC1CCCCN1S(=O)(=O)c1ccc(Cl)cc1)C(=O)NCc1ccco1 (stereo not drawn),9.57% (inactive)
23,COC(=O)[C@H]1[C@H]2C[C@H]3c4[nH]c5ccccc5c4CCN3C[C@@H]2CC[C@@H]1O,2.37% (inactive) and 78.5% (active)
24,COc1ccccc1NC(=O)C[n+]1ccccc1,-1.7% (inactive)

row,SMILES,inhibition
1,CN(C)N=Nc1ccc2nc[nH]c2c1,2.69% (inactive)
2,CC(=O)c1ccc(-c2ccc(Cn3c(C)nc4cc(N)c(C)nc43)cc2)cc1,8.3% (inactive)
3,Cc1cccn2c(=O)c3cc(C(=O)NCCN4CCOCC4)c(=N)n(Cc4cccnc4)c3nc12,46.7% (active)
4,O=C(N/N=C/c1cc(Cl)cc([N+](=O)[O-])c1O)C(O)(c1ccccc1)c1ccccc1,9.22% (inactive)
5,CCCCn1c(N)c(N(CCOC)C(=O)c2sc3ccccc3c2Cl)c(=O)[nH]c1=O,-3.09% (inactive)
6,CCCCn1c(N)c(N(CC(C)C)C(=O)c2ccc(-n3c(C)ccc3C)cc2)c(=O)[nH]c1=O,-0.69% (inactive)
7,Nc1cc(N)nc(SCC(=O)Nc2cccc(S(=O)(=O)N3CCCCC3)c2)n1,-0.58% (inactive)
8,COc1ccc(Cl)cc1C(=O)OCC(=O)NCc1cccs1,-2.56% (inactive)
9,O=C(NCCc1ccccc1)C1CCN(S(=O)(=O)c2ccc(Br)s2)CC1,-0.6% (inactive)
10,CCn1c(SCc2ccccc2)nc2cc(OC)c(OC)cc2c1=O,3.42% (inactive)
11,CC(NC(=O)CSc1nc2c(cc1C#N)CN(C)CC2)c1ccccc1 (stereo not drawn),45% (active)
12,CSc1ccccc1C(=O)OCC(=O)N1CCN(C(C)=O)CC1,1.83% (inactive)
13,COc1cccc(NC(=S)N(CCc2c(C)[nH]c3ccccc23)Cc2ccco2)c1,4.2% (inactive)
14,C/C(=N\NC(=O)c1ccoc1C)c1ccccc1O,4.86% (inactive)
15,C=CCNC(=O)CSc1nc2scc(-c3ccco3)c2c(=O)n1CC=C,-5.54% (inactive)
16,CCc1ccc(-c2cc(C)no2)cc1S(=O)(=O)NCCc1ccc(S(N)(=O)=O)cc1,7.69% (inactive)
17,CCOc1ccc(N(CC(=O)NCC2CCCO2)S(=O)(=O)c2ccc(C)cc2)cc1 (stereo not drawn),-3.41% (inactive)
18,Cc1cc(C)c(CN2CCN(C(=O)Cn3ccc(NC(=O)OCc4ccccc4)nc3=O)CC2)c(C)c1,2.72% (inactive)
19,O=[N+]([O-])c1cc(Cl)cc(/C=N/NC(=S)Nc2cc(S(=O)(=O)N3CCOCC3)ccc2Cl)c1O,52.5% (active)
20,O=C(NCc1cccnc1)C12CC3CC(CC(C3)C1)C2,3.8% (inactive)
21,O=C(O)c1ccc2c3c(cccc13)C(=O)N(OS(=O)(=O)c1ccccc1)C2=O,-8.23% (inactive)
22,CCOC(=O)c1cc2n(c1N)-c1ccccc1C2=O,153% (active)
23,O=C(CCS(=O)(=O)c1ccccc1)NC1CCCC1,-0.76% (inactive)
24,Cc1noc(C)c1-c1nc(CSc2ccc(Cl)cc2)no1,7.94% (inactive)
